CendR NRP1 mod: modulators of CendR peptide binding to human neuropilin-1. FAM-RPARPAR peptide binding to NRP-1, fluorescence polarization. inhibition, % at 25 µM. hit rate 0.85% among 360,000;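 active = inhibition or corrected inhibition above about 18%, plus a signal ratio from 0.5 to 1.5, limit read from the data, passing the limit was not always enough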
ATG4B inh: ATG4B (human) cysteine protease inhibition; ATG4B cleavage of LC3-PLA2, NBD-HPC fluorescence, 1 h; AID 504462; hit rate 0.51% among 340,000; inhibition, % at 8.33 µM; Q9Y4P1; in the data active = inhibition above about 40%
Target sequence (Q9Y4P1 whole entry, looked up): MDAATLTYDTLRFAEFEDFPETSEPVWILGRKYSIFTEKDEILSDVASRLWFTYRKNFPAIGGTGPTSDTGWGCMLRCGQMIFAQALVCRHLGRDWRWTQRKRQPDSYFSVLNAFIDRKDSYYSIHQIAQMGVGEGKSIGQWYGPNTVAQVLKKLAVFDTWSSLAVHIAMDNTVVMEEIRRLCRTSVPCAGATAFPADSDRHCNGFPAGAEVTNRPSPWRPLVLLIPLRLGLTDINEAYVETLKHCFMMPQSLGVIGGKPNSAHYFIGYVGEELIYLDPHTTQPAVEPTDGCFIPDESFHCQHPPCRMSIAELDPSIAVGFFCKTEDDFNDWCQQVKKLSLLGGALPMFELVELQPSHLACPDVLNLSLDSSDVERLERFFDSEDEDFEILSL
SKN-1 inh: C. elegans SKN-1 inhibition; C. elegans VP596 Pgst-4::GFP/RFP ratio, acrylamide-induced, 24 h; AID 624304; hit rate 0.49% among 360,000; inhibition, % at 21.8 µM;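 active = interference check ratio from 0.5 to 1.5 plus GFP to RFP signal ratio inhibition reaching or exceeding a fixed threshold, cut at about 30% in these data, passing the limit was not always enough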
MPTP inh: blocks calcium-induced mitochondrial swelling; inhibition, % at 10 µM; hit rate 1.4% among 360,000; isolated mouse mitochondria, Ca2+ swelling absorbance, 30 min; AID 602449;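 active = inhibition of 50% or more, scaled per plate between neutral and stimulator controls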;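 note: 0% = DMSO wells given calcium and 100% = 1 mM EGTA wells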
CFTR F508del cor: CFTR F508del correction in bronchial cells; CFBE cells, YFP halide quenching; stimulated with forskolin plus potentiator P3; % fluorescence drop versus neutral controls; activity (quench increase), % at 7.58 µM; hit rate 0.36% among 350,000; AID 720511;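 active = mean added fluorescence quench of at least 8% versus neutral control, with both replicates also reaching 8%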;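 note: cells transiently co-express mutant CFTR-F508del with the halide-sensitive YFP; corrector assay measuring rescue of mutant channel to the surface after 24 h compound exposure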
ATG4B conf: confirmation of human ATG4B inhibitors; shares compounds with ATG4B inh; inhibition, % at 8.33 µM; hit rate 92% among 320; AID 504757; ATG4B protease fluorescent substrate cleavage assay; in the data active = inhibition above about 39%
PLA2 counter: inhibits human PLA2, flagging false ATG4B inhibitors; purified PLA2, NBD-C6-HPC fluorescence, 45 min; shares compounds with ATG4B inh; inhibition, % at 8.33 µM; hit rate 66% among 1,600; AID 588402; in the data active = inhibition above about 50%
MPTP counter: Rhodamine 123 counter-screen of mitochondrial pore hits | hit rate 78% among 5,000 | shares compounds with MPTP inh | isolated mitochondria, membrane potential, Rhodamine 123 fluorescence | inhibition, % at 10 µM; in the data active = inhibition above about 22%;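 note: 0% = DMSO vehicle and 100% = positive control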
Active calls of the source: *; x = not tested or not shown. A selection: hits, their analogues and other compounds. The true share with any hit is near 2.7%.

SMILES	CendR NRP1 mod	ATG4B inh	SKN-1 inh	MPTP inh	CFTR F508del cor	PLA2 counter	MPTP counter	others
O=S(=O)(c1ccc(NC(=S)Nc2ccccc2)cc1)N1CCOCC1	16.5	-8.0	7.2	5.7	x	x	x
CCNC(=O)C[C@H]1CC[C@H](NC(=O)NC2CCCCC2)[C@@H](CO)O1	x	x	x	x	2.8	x	x
O=[N+]([O-])c1ccc(NN=C(Oc2ccccc2)c2ccc([N+](=O)[O-])cc2)cc1	-47.9	x	-3.0	22.3	-2.9	x	x
C[C@@H]1CN([C@H](C)CO)C(=O)c2cccc(N(C)C)c2O[C@@H]1CN(C)C(=O)NC1CCCCC1	x	x	x	x	0.6	x	x
CCCN(C)C[C@@H]1Oc2cc(-c3ccc(C)cc3)ccc2S(=O)(=O)N([C@H](C)CO)C[C@@H]1C	x	x	x	x	-1.8	x	x
CCOc1cc(/C=C2\N=C(SCC)SC2=O)cc([N+](=O)[O-])c1OC(C)=O	14.2	76.1*	3.1	104.0*	x	75.1*	37.1*
CCN(Cc1ccccc1)S(=O)(=O)c1ccc(C(=O)N(CCCN(C)C)c2nc3c(C)c(C)ccc3s2)cc1	5.7	40.4*	-5.1	81.9*	-6.9	50.4*	-15.4
O=S(=O)(Nc1nc(-c2sccc2Cl)cs1)c1cc(Cl)ccc1Cl	-73.0	87.9*	4.3	77.6*	x	76.7*	50.8*
O=C(N[C@@H](Cc1cccnc1)C(=O)N1CCC[C@H]1C(=O)NCCc1ccccc1Cl)c1cccs1	x	x	x	x	-2.5	x	x
COC(=O)c1ccc(NC(=S)NC2CCc3ccccc32)cc1 (stereo not given)	10.8	48.2*	5.2	80.0*	x	56.2*	81.3*
C=C(C)Cn1c(SCC(=O)N/N=C/c2c(O)ccc3ccccc23)nc2ccccc2c1=O	-13.7	40.6*	0.7	66.4*	x	-1.9	56.1*	ATG4B conf=56.5*
CC(=O)N(C)C[C@H]1Oc2cc(-c3cncnc3)ccc2S(=O)(=O)N([C@H](C)CO)C[C@@H]1C	x	x	x	x	1.8	x	x
Cc1c(Cl)cccc1NC(=S)NCC1COc2ccccc2O1 (stereo not given)	3.8	88.4*	1.0	63.1*	-1.3	89.2*	92.9*
CCOc1cc(S(=O)(=O)NCc2cccs2)ccc1Cl	7.1	1.7	-11.3	-4.7	x	x	x
Cc1noc(C)c1S(=O)(=O)Nc1ccc2c(c1)C(=O)N([C@@H](C)CO)C[C@H](C)[C@@H](CN(C)C)OCCCC[C@H](C)O2	x	x	x	x	-1.1	x	x
COC(=O)/C=C1\SC(=Nc2ccc(Cl)c(Cl)c2)NC1=O	9.3	79.0*	-0.5	95.0*	0.9	28.0	51.9*	ATG4B conf=79.2*
COc1ccc(CN(C)C[C@@H]2Oc3ccc(NS(C)(=O)=O)cc3CC(=O)N([C@H](C)CO)C[C@H]2C)cc1	x	x	x	x	-1.9	x	x
O=C1NC(=S)/C(=C\c2ccc(-c3ccccc3Cl)o2)S1	-28.1	65.0*	6.9	91.3*	x	7.7	37.4*
O=C(C[C@@H]1CC[C@@H]2[C@H](COC[C@H](O)CN2S(=O)(=O)c2cccc(Cl)c2)O1)NCCCN1CCOCC1	x	x	x	x	-2.9	x	x
O=C(NC[C@@H]1CC[C@@H](Cc2ccc(-c3ccccc3)cc2)O1)Nc1ccc(Br)cc1	2.1	41.8*	14.2	59.8*	1.8	85.9*	95.7*
CCCCNC(=O)c1sc(=S)n2c1[nH]c(=O)c1ccccc12	-16.3	45.4*	4.2	96.3*	x	17.8	79.6*
COc1ccc(OC)c(C(=O)c2c(C)oc3cc([N+](=O)[O-])c(O)c([N+](=O)[O-])c23)c1	-4.4	1.1	0.4	1.6	2.1	x	x
COc1ccccc1NS(=O)(=O)c1cccc(NC(=O)Nc2cccc(Cl)c2)c1	-1.9	44.5*	14.6	81.2*	x	59.1*	75.6*
Cc1ccc(O)c(N=Cc2cc(Cc3ccccc3)cc([N+](=O)[O-])c2O)c1	-88.3	79.3*	13.4	64.4*	-2.5	75.6*	55.4*
